# Experimental data published in PubChem BioAssay (EPA / NIEHS).
# Active and inactive are the calls of the source. Rule for the calls: active = hit-call score of the fitted dose curve at least 0.9, where 1 is the maximum; inactive = score below 0.9.
# Read-out: Tissue Factor, F3 (gene 2152)
# Test: BSK_LPS_TissueFactor: BioMAP Diversity Plus: LPS Assay for Tissue Factor Biomarker Activity (AID 2283084)
# Conditions: primary human HUVEC with PBMC; actives raise or lower the signal
# Description: BSK_LPS is a cell-based, multiplexed-readout assay that uses umbilical vein endothelium and peripheral blood mononuclear cells, a human vascular primary cell co-culture, with measurements taken at 24 hours after chemical dosing in a 96-well plate.BSK_LPS_TissueFactor is an assay component measured in the BSK_LPS assay. It measures CD142 Tissue Factor antibody related to regulation of gene expression using ELISA technology.Data from the assay component BSK_LPS_TissueFactor was analyzed into 1 assay endpoint. This assay endpoint, BSK_LPS_TissueFactor, was analyzed with bidirectional fitting relative to DMSO as the negative control and baseline of activity. Using a type of binding reporter, gain or loss-of-signal activity can be used to understand changes in the signaling as they relate to the gene F3. Furthermore, this assay endpoint can be referred to as a primary readout, because this assay has produced multiple assay endpoints where this one serves a signaling function. To generalize the intended target to other relatable targets, this assay endpoint is annotated to the cytokine intended target family, where the subfamily is coagulation factor.
# The levels of cell surface (or secreted, indicated by the prefix "s") biomarker endpoints were measured by ELISA. Overt cytotoxicity to cells in confluent adherent cultures (all systems other than the BT system) was assessed by measuring total protein levels using sulforhodamine B (SRB) staining in parallel cultures at the time of biomarker measurements, indicated as SRB endpoints. For proliferation assays for adherent cell types, individual cell types are cultured at sub-confluence and relative cell numbers quantified by SRB staining at time points optimized for each system (48 h: 3C and CASM3C systems; 72 h: BT and HDF3CGF systems; 96 h: SAg system). SRB was performed by staining cells with 0.1% SRB after fixation with 10% TCA and reading wells at 560 nm.Viability and proliferation of PBMC (T cells) was quantified by Alamar Blue reduction for the SAg and BT systems. For PBMC viability (referred to as PBMC Cytotoxicity within the assay endpoint names), cells were plated (75,000/well in a 96-well plate) and then chemical samples added for 1 h before addition of activators, SEB and TSST-1 (20 ng/mL final concentration each). Cells were incubated for 90 h. Then, Alamar Blue (20 uL/well) (Invitrogen, Cat DAL1100) was added for 6 h, and the plates were read with a fluorescence microplate reader at 546/580 nm (excitation/emission). For PBMC proliferation, cells were plated and activated as above but incubated for only 16 h prior to addition of Alamar Blue. Plates were read after 6 h.
Structure (SMILES),AC50,outcome
CCCCCCCCOc1ccc(C(=O)c2ccccc2)c(O)c1,12.6 µM (active),
Clc1cc(Cl)c2c(c1)N=C1CCCCCN1C2,,inactive
CCN(Cc1cccc(S(=O)(=O)O)c1)c1ccc(C(=C2C=CC(=[N+](CC)Cc3cccc(S(=O)(=O)O)c3)C=C2)c2ccccc2S(=O)(=O)[O-])cc1,,inactive
CC[C@@H]1C[C@H](N(Cc2cc(C(F)(F)F)cc(C(F)(F)F)c2)C(C)=O)c2cc(C(F)(F)F)ccc2N1C(=O)OC(C)C,,inactive
CCCCCCCCCCCO,,inactive
COc1cccc([C@H](O)C2CCN(CCc3ccc(F)cc3)CC2)c1OC,,inactive
O=C1O[C@H]([C@@H](O)CO)C(O)=C1O,,inactive
CCCCCCCCCC(=O)O,,inactive
CC1=CC(=O)/C(=C(/C)O)C(=O)O1,,inactive
CCCCCc1ccc(N)cc1,,inactive
OCCO,,inactive
CCCCOC(=O)CC(CC(=O)OCCCC)(OC(C)=O)C(=O)OCCCC,,inactive
Clc1ccccc1C(c1ccccc1)(c1ccccc1)n1ccnc1,31.9 µM (active),
O=CCCCC=O,,inactive
CCCC(=O)OCCC(C)C,,inactive
CCN(Cc1cccnc1)C(=O)c1cccc(Cl)c1[C@]1(C)C(=O)N(Cc2ccc(OC)cc2OC)c2ccc(Cl)cc21,12.5 µM (active),
O=C(Nc1ccc(Cl)cc1)Nc1ccc(Cl)c(Cl)c1,2.26 µM (active),
Cc1oc2c(NC(=O)c3c(Cl)cccc3Cl)cccc2c1C(C)(C)O,4.5 µM (active),
c1ccc2n[nH]nc2c1,,inactive
Cc1ncc(CO)c(CO)c1O,,inactive

Structure (SMILES),AC50,outcome
COc1cc(C(=O)NC2CCN(C)CC2)ccc1Nc1ncc2c(n1)N(C1CCCC1)CC(F)(F)C(=O)N2C,12.1 µM (active),
CC(C)(C)c1cc(/C=C2\SC(N)=NC2=O)cc(C(C)(C)C)c1O,25.1 µM (active),
CN1C(=O)N(c2ccccc2Br)Cc2cnc(Nc3ccc4c(c3)OCC(CO)O4)nc21 (stereo not given),3.52 µM (active),
CC1(C)NC(=O)N(c2ccc([N+](=O)[O-])c(C(F)(F)F)c2)C1=O,,inactive
c1ccc(C[n+]2cccc3ccccc32)cc1,,inactive
CCCOC(=O)c1cc(O)c(O)c(O)c1,,inactive
CN(C)c1ccc(C(=C2C=CC(=[N+](C)C)C=C2)c2ccc(N(C)C)cc2)cc1,0.662 µM (active),
O=C(O)c1ccccc1-n1cc(C(=O)O)c(=O)c2cc(Nc3c(F)cc(F)cc3Cl)c(Cl)cc21,,inactive
CCCCOC(=O)c1ccc(O)cc1,,inactive
NCc1cccc(C2CCN(C(=O)c3ccc(C#Cc4ccccc4F)o3)CC2)c1,28.2 µM (active),
O=c1c(-c2ccc(O)cc2)coc2cc(O)cc(O)c12,13.2 µM (active),
CCOC(=O)O[C@H](C)OC(=O)c1ccc2c(c1)cc(C(=O)NC1CCN(C(C)C)CC1)n2Cc1cc(-c2ccc(Cl)s2)on1,10.9 µM (active),
CC(C)(C)c1csc(-c2cc3cc(OCc4ccccc4CC(=O)O)ccc3o2)n1,,inactive
Oc1ccc2ccccc2c1,,inactive
O=C(O)c1ccccc1C(=O)OCc1ccccc1,,inactive
Cc1ccc(C(C)C)cc1,,inactive
CCN(CC)C(=O)c1cc(S(=O)(=O)Cc2ccccc2)c(N2CCC(c3ccccc3)CC2)cc1N(CC)CCN(C)C,33.5 µM (active),
CC(C)(c1cc(Br)c(O)c(Br)c1)c1cc(Br)c(O)c(Br)c1,30.1 µM (active),
CCCCCCCC[Si](OCC)(OCC)OCC,,inactive
c1ccc2ccccc2c1,,inactive
